Assay results reported in PubChem BioAssay AID1029 (Sanford-Burnham Center for Chemical Genomics, 2008).
Out of some 110,000 compounds screened, about 80 (0.07%) were called active. For the sample, actives were picked, then their nearest neighbours and some compounds at random. A number with no mark means an inactive call.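 Rule for the calls: active = inhibition above the mean of the plate negative controls plus 5 SD (cut at about 13% in these data); inactive = the rest.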

test: inhibitors of macrophage phagocytosis, primary screen, imaging, J774A.1 cells, IgG beads (AID 1029); conditions: J774A.1 macrophage IgG-bead phagocytosis, at 5 µM, active compounds read high;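 note: phagocytic index as fraction of beads internalized from green versus red external bead signal; plate controls were DMSO negative control for no effect and cytochalasin-D positive control for full effect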

SMILES | inhibition
COCCCNC(=S)NC(=O)c1ccccc1 | -6.86%
Cc1ccc(C2=NN(C(=O)CSc3nc(N)cc(N)n3)C(c3ccco3)C2)cc1 (centres undefined) | -1.98%
Nc1nc(NC(=O)/C=C/c2ccccc2)nn1-c1ccccc1 | -0.41%
c1coc(-c2nc3nc4ccccc4n3nc2-c2ccco2)c1 | -0.8%
Cc1ccccc1Cn1nc(C)c(NC(=O)C(F)(F)F)c1C | -2.43%
COc1ccccc1N1CCN(CC(=O)NC(=O)NCc2ccco2)CC1 | -5.49%
CCCCCC(=O)Nc1ccc(S(=O)(=O)Nc2ccc(Cl)nn2)cc1 | -11.6%
O=C(Nc1ccccc1)/C(=C/c1ccc([N+](=O)[O-])cc1)NC(=O)c1ccccc1 | -6.22%
COCCNC(=S)N/N=C/c1c(C)[nH]c2ccccc12 | -8.64%
O=[N+]([O-])c1ccc(NCCCO)c(C(F)(F)F)c1 | -3.18%
Cc1ccc(C)c(OCC(=O)N2CCN(C(=O)c3ccco3)CC2)c1 | -4.31%
C=CCn1c(CCNC(=O)c2cccs2)n[nH]c1=S | -0.81%
CCc1ccc(C2N3CC4([N+](=O)[O-])CN2CC([N+](=O)[O-])(C3)C4(C)C)cc1 (centres undefined) | -13.9%
COc1cc(C(=O)NNC(=O)c2ccc(S(=O)(=O)N3CCCCC3)cc2)cc(OC)c1OC | -4.43%
CN(C)c1ccc(/C=N/NC(=O)c2ccc(Cn3cc(Br)cn3)o2)cc1 | -0.35%
Cc1nnc(SCc2cc(=O)[nH]c(N3CCN(Cc4ccccc4)CC3)n2)s1 | 55.5% (active)
O=C(c1cncc(Br)c1)N1CCN(c2ccc([N+](=O)[O-])cc2)CC1 | 1%
O=C(N/N=C/c1ccc(Br)o1)c1cncc(Br)c1 | -4.83%
O=C(CN1CCSCC1)N/N=C/c1ccc(F)cc1 | -0.8%
COc1ccc(N2C(=O)C(O)C2c2ccc(C)cc2)cc1 (centres undefined) | -1.93%
CCCCC(=O)Nc1ccc(C(=O)Nc2cc(C(F)(F)F)ccc2Cl)cc1 | -2.66%
COc1ccc(OCC(=O)Nc2cc(C)c(Cl)cc2OC)c([N+](=O)[O-])c1 | -2.85%
CCC(NC(=O)c1ccccc1NC(=O)c1ccccc1)C(=O)NNC(=O)CSc1nc2ccccc2o1 (centres undefined) | -1.59%
O=C(/C=C/c1cnc2ccccc2n1)NC1CCCCCC1 | -9.71%

SMILES | inhibition
S=C(NCc1ccc(Cl)cc1)NC1CCCCC1 | -3.92%
COC(C(=O)Nc1ccc(C(C)=O)cc1)c1ccccc1 (centres undefined) | -7.11%
CCN(CC)CCNCc1ccc(OCc2ccc(Cl)nc2)c(OC)c1 | -2.95%
CNC(=S)N/N=C/c1ccc(OCc2ccccc2)c(Br)c1 | -0.67%
CC(=O)c1c(N2CCN(c3ccc(F)cc3)CC2)nc(=S)n(-c2ccccc2)c1C | -2.05%
CN(C)CCNC(=O)/C(=C/c1cccc([N+](=O)[O-])c1)NC(=O)c1ccccc1 | -4.59%
CCC1CCCCN1C(=S)Nc1ccc(C(C)=O)cc1 (centres undefined) | -9.4%
COc1ccc2c(CC(=O)OCC(=O)Nc3ccccc3[N+](=O)[O-])coc2c1 | -0.7%
COc1ccc(C(=O)CSc2nnc(NC(=O)C3CC(=O)N(c4cccc(OC)c4)C3)s2)cc1 (centres undefined) | 6.45%
CN(c1nc2ccccc2n2c(-c3ccco3)nnc12)S(=O)(=O)c1ccccc1 | 14.8% [artifact] (active)
CCOc1ccccc1N1CCN(C(=S)Nc2ccc(S(N)(=O)=O)cc2)CC1 | -1.85%
CC(=O)c1c(C)n([O-])c2ccccc2[n+]1=O | 79.2% (active)
O=C(CSc1nnc(-c2ccncc2)o1)NCc1ccc(Cl)cc1 | -5.78%
Cc1[nH]n(-c2ccccc2)c(=O)c1/C=N/NC(=O)c1ccoc1C | 3.58%
Cc1ccc(S(=O)(=O)N(Cc2ccc(Cl)cc2)c2ccccc2C(=O)NCc2cccnc2)cc1 | -8.82%
CCC1C=C(c2ccccc2)C=CN=C1N(CC)CC (centres undefined) | -1.57%
COc1ccc(C(=O)COC(=O)c2ccc3ccccc3n2)cc1 | -5.54%
Cc1ccc(N=C2NC(=O)c3cccc([N+](=O)[O-])c32)cc1 | -5.47%
Cc1cccc(C)c1NC(=O)CSc1ccc([N+](=O)[O-])cn1 | -2.92%
COCCNC(=O)c1ccccc1NS(=O)(=O)c1ccc(C)c([N+](=O)[O-])c1 | -2.99%
COCC(=O)Nc1cc(C(=O)OC)cc(C(=O)OC)c1 | -2.4%
Cc1nc2ccccc2nc(C)c1=NOCc1ccc(Cl)cc1Cl | -8.1%
CCC(=O)/C=C1\Sc2ccccc2N1CC | -1.58%
C/C(=N\NC(=O)c1ccc(CSc2nc(C)cc(C)n2)cc1)C1CCCCC1 | -4.86%

SMILES | inhibition
CCOc1ccc(Oc2nc(C)cc(OC)n2)nn1 | -0.15%
CCNc1ccc(C(=O)OCC(=O)N2c3ccccc3NC(=O)C2(C)C)cc1[N+](=O)[O-] | -2.95%
COc1ccc(OCc2cn3c(C)cc(C)nc3n2)cc1 | -0.34%
CCc1ccc(C2C(C#N)=C(N)N(N(C)C)C3=C2C(=O)CCC3)s1 (centres undefined) | -3.98%
Cc1ccnc(NC(=O)Cn2ccc([N+](=O)[O-])n2)c1 | -6.53%
Cc1cc(NCc2ccco2)n2c(nc3ccccc32)c1C#N | -1.3%
COc1cc2c(cc1OC)C(Nc1ccc(S(N)(=O)=O)cc1)=NC(C)(C)C2 | -2.77%
CCCCCNC(=O)c1cccnc1SCC(=O)Nc1ccccc1OC | -7.81%
Cc1cc(/C=C2\SC(=Nc3ccc(N4CCOCC4)cc3)N(C)C2=O)c(C)n1-c1cccnc1 | -0.72%
O=C(N/N=C/c1coc2ccccc2c1=O)c1cc2ccccc2o1 | -4.52%
CC(=O)NC(Cc1ccccc1)C(=O)NC1CCN(c2ncccc2[N+](=O)[O-])CC1 (centres undefined) | 1.47%
Cc1ccc(/C=C/C(=O)Nc2cc(S(=O)(=O)N3CCCCCC3)ccc2OCC(F)(F)F)o1 | -12.4%
NS(=O)(=O)c1ccc(N=Cc2ccc(Br)s2)cc1 | -3.71%
CC1=C[C@H]2Cc3cc(C)cc(C)c3S(=O)(=O)[C@@H]2C=C1 | -2.51%
COc1ccc(NC(=S)NCc2cccs2)c(OC)c1 | 0.55%
COc1cc(NC(=O)Nc2ccc(C)cc2)cc([N+](=O)[O-])c1 | -5.65%
CC(C)(C)C1CCC(=NNC(=O)c2cc(-c3ccccc3)n[nH]2)CC1 (centres undefined) | 0.48%
COc1cc(CCC(=O)OCC(=O)Nc2cccc(S(N)(=O)=O)c2)cc(OC)c1OC | -3.93%
Cc1cccc(NC(=S)N(CCN(C)C)C(C)c2ccco2)c1 (centres undefined) | -6.2%
COc1ccc(NC(C(=O)Nc2cccc(C(C)=O)c2)c2ccccc2)cc1 (centres undefined) | -15.7%
CCOC(=O)/C(=N\Nc1cc(Cl)ccc1Cl)N1CCN(C)CC1 | -4.83%
COc1cc(/C=N/O)ccc1OCc1ccc([N+](=O)[O-])cc1 | 0.55%
O=C1NC(c2ccccc2)CCC1(Cl)Cl (centres undefined) | 2.89%
CC1CCCCN1S(=O)(=O)c1ccc(S(=O)(=O)N(CC(=O)Nc2ccccc2)Cc2cccs2)cc1 (centres undefined) | -1.49%

SMILES | inhibition
O=C(NN1C(=O)C2C3C=CC(O3)C2C1=O)c1ccncc1 (centres undefined) | -4.03%
CCc1c(C)nc(N2CCN(Cc3ccccc3)CC2)[nH]c1=O | -1.2%
CCN(CC)S(=O)(=O)c1cc([N+](=O)[O-])ccc1N=Nc1c(O)n(C)c2ccccc12 | -7.04%
O=c1cc(CSc2ccccn2)nc(N2CCN(c3ccccc3)CC2)[nH]1 | -1.3%
CCOc1ccc(C(=O)NC(=S)Nc2ccc(NC(=O)C(C)C)cc2)cc1[N+](=O)[O-] | -0.7%
CO/N=C(\N)c1ccc([N+](=O)[O-])cc1 | -3.92%
Cc1nn(Cc2ccc(Cl)cc2)c(Cl)c1/C=N/NC(=O)c1cccnc1 | -2.24%
Cn1cc(C(=O)NCc2ccccc2F)cn1 | 1.49%
CCCCOc1ccc(NC(=O)[C@@H]2CCCN2C(=O)C2CCN(S(=O)(=O)c3ccc(C)cc3)CC2)cc1 | -3.36%
Cc1cc(F)ccc1S(=O)(=O)Nc1ncnc2scc(-c3ccc(F)cc3)c12 | 0.71%
Cc1ccccc1OCC(=O)Nc1nc(C)c(C(=O)N(C)C)s1 | -2.14%
Cc1ccc(C)c(NC(=O)CCC(=O)NNC(=O)c2cccs2)c1 | 1.58%
Cc1nn(-c2ccccc2)c2c1C(c1cccc([N+](=O)[O-])c1)N(c1ccccc1)C(=O)N2 (centres undefined) | -9.61%
CCNS(=O)(=O)c1ccc(NC(=O)c2cncc(Br)c2)cc1 | -7.43%
Cc1ccc(C(=O)Oc2coc(CSc3nnc(NC(=O)c4cccs4)s3)cc2=O)cc1C | -0.5%
COc1cc2c(cc1/C=C1/NC(=O)N(c3ccccc3)C1=O)OCO2 | -3.27%
N=c1n(CCc2ccccc2)c2ccccc2n1Cc1ccccc1F | -1.86%
COc1ccc(C2CC(c3ccccc3)=NN2C(=O)CSc2nccc(=O)[nH]2)cc1 (centres undefined) | -11.3%
COc1ccc2nc(Nc3nc(-c4cc5ccccc5oc4=O)cs3)sc2c1 | 0.77%
CCCC/S(C)=N/S(=O)(=O)c1ccc(C)cc1 (centres undefined) | -3.8%
CCCOC(=O)c1ccc(N2C(=O)c3ccccc3C2=O)cc1 | -13.4%
CC(=O)c1ccc2c(c1)c1ccccc1n2CC(C)C | 0.3%
